# Laboratory results as given in PubChem BioAssay (NCI).
# The panel holds about 83,000 compounds, 20% with a hit somewhere; the sample as a whole holds those more often.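 Percent growth is the endpoint: 0 to 100 indicates growth inhibition (40 means 60% inhibition), 0 means no net growth, and negative values indicate cell death.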 Unmarked numbers belong to inactive results. Activity calls are given as the source filed them. Rule for the calls: active = growth percent below 10; inactive = the rest.
# Test system: HL-60(TB) leukemia
# Assay: NCI-60 one-dose screen, 48 h (100 = growth as untreated, 0 = no growth, -100 = all killed)
# Conditions: 10 µM unless noted
row,SMILES,growth
1,Cc1cnc(NC(=O)Nc2cc(Br)c(C)cc2OC[C@@H]2CNCCO2)cn1,-25.3% (active)
2,COc1ccc2[nH]c(-c3ccc(Cl)cc3)cc(=O)c2c1,75.7%
3,N#CC1(O)CCCCC1,104%
4,CCCCCCCCCCCC[S+](C)CC(=O)[O-] (stereo not given),20.3%
5,CCC1S/C(=N\N=C(/C)c2cc3ccccc3o2)N(c2ccccc2)C1=O (stereo not given),-93.7% (active)
6,CCCCCCCCCCCCCCCC1=NCCN1,-15.6% (active)
7,CC(C)(C)c1ccc(C(=O)N/N=C/c2ccc(O)cc2O)cc1,5.19% (active)
8,O=C(NC1CCCCC1)OCc1c(COC(=O)NC2CCCCC2)c(-c2ccc(Cl)c(Cl)c2)n2c1CCC2,-35.6% (active)
9,Cc1cc(C)c(NC(=O)c2sc3nc4c(cc3c2N)CN(Cc2ccccc2)CC4)c(C)c1,-10.3% (active)
10,CONC1=Nc2cc(NC(N)=NCc3ccccc3)c(N(C)C3CCCCC3)cc2OC1,69.5%
11,Fc1ccc2nc(-c3nc(-c4ccccc4)n4ccccc34)[nH]c2c1,67.6%
12,CCC1S/C(=N\N=C(\C)c2cc3cc(Cl)ccc3o2)N(c2ccccc2)C1=O (stereo not given),103%
13,COc1ccc(Cl)cc1NC(N)=S,101%
14,CN1CCc2nc3sc(C(N)=O)c(N)c3c(-c3cccs3)c2C1,7.35% (active)
15,CCN(CC)CCNC(=O)c1ccc(-c2nc3ccc4[nH]ncc4c3c3c2CCCC3)cc1,67.9%
16,N#Cc1c(N)nc2c(c1N)C(c1ccc(Cl)cc1)C1=C(CCCC1=O)N2c1sc2c(c1C#N)CCCC2 (stereo not given),89.2%
17,C#C[C@]1(O)CCC2C3CCc4cc(OC5CCCC5)ccc4C3CC[C@@]21C (stereo not given in full),77%
18,O=c1ccc2cc3ccccc3cc2[nH]1,67.7%
19,Cc1ccc(C(=O)Nc2nc3c(s2)CN(Cc2ccccc2)CC3)cn1,92.6%
20,S=c1[nH]nc(CSc2ncnc3c2c(-c2ccccc2)cn3-c2ccc(Cl)cc2)o1,101%

row,SMILES,growth
1,NC(=O)c1c(NC(=O)c2ccccn2)sc2c1CCC(=O)C2,-0.0087% (active)
2,COc1cc2nc(-c3ccc(C(F)(F)F)cc3)cc(OCCCN3CCCC3)c2cc1OC,36.9%
3,CC1=C[C@H]2c3c(c(O)c(O)c4oc5ccccc5c(=O)c34)[C@H](c3cc(O)c(O)c4oc5ccccc5c(=O)c34)[C@H]2C(C)(C)C1,-23% (active)
4,Cc1ccc(NC(=S)N/C=C(\c2ccccc2)S(=O)Cc2ccccc2)c(C)c1 (stereo not given),96.8%
5,Cn1ccc2c3c(ccc21)CC3=O,113%
6,COc1cc(-c2cc3cc(O)ccc3oc2=O)cc(OC)c1OC,85%
7,CS(=O)(=O)Nc1cc(-c2ccc3ncnc(Nc4ccc5c(cnn5Cc5cccnc5)c4)c3c2)cnc1Cl,33.6%
8,O=C(O)c1ccc(-n2c(=O)c3ccccc3c3ccccc3c2=O)cc1,83.7%
9,O=C(Nc1nc2ccc(C(F)(F)F)cc2s1)c1cc(Cl)ccc1O,-54.4% (active)
10,Cc1nc2sc(C(=O)Nc3ccccn3)c(N)c2cc1C(C)O (stereo not given),34.1%
11,Nc1ccn(C2OC(F)(CO)C(O)C2F)c(=O)n1 (stereo not given),12.2%
12,COc1ccc(-c2nc(SCC(=O)Nc3nc4ccc(C)cc4s3)[nH]c(=O)c2C#N)cc1OC,105%
13,O=C(O)c1ccc(-n2cc(/C=N/Nc3ccccc3F)c(-c3ccc(O)cc3)n2)cc1,45%
14,COc1cccc2c1n([O-])c1cccc(OC)c1[n+]2=O,10.3%
15,COc1ccc(Cl)cc1NC(=O)c1cc2c(n1C)-c1nc(NC(=O)C(C)C)sc1CC2,74.7%
16,COc1ccccc1CNCCN1C(=O)c2ccc3c4c(ccc(c24)C1=O)C(=O)N(CCNCc1ccccc1OC)C3=O,-71.8% (active)
17,S=C(NCCNC(=S)[S][Sn]([c]1ccccc1)([c]1ccccc1)[c]1ccccc1)[S][Sn]([c]1ccccc1)([c]1ccccc1)[c]1ccccc1,-31% (active)
18,NC(N)=N/N=C/c1ccc([N+](=O)[O-])o1,76.1%
19,Cc1cc(Cl)ccc1OC(C)C(=O)Nc1nnc(C2CC2)s1 (stereo not given),108%
20,c1ccc(-c2c(-c3ccccc3)[n+](Cc3ccc4ccccc4c3)c(-c3cccc4ccccc34)n2Cc2ccc3ccccc3c2)cc1,-46.8% (active)
